The test system of assay [1] is DLD1. The assay can be described thus: cell viability (CellTiter-Glo) relative to plate median (fraction of plate median); higher = more viable cells. The conditions noted are these: 10 µM, treatment time 24 h. In outline:
(§1)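 Each value averages two independent replicates in which the well signal was normalised to the plate median (webcellHTS2, additive, without log transformation). The signal was firefly luciferase or CellTiterGlo luminescence, read on parallel plates with a Tecan F500. The cells were colorectal cancer lines with stable lentiviral TCF/Wnt firefly luciferase reporters in 384-well plates, dosed 24 h after seeding with kinase inhibitor library compounds at a final 10 µM for 24 h.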
A general note: Cellular ATP, detected with luciferase, serves as a proxy for viable cell number.

Assay [2] relates to HCT116. The description is as above. The conditions noted are these: 10 µM; treatment time 24 h; reporter: TCF4/Wnt. Summed up: as §1
Assay [3] has as its system SW480. The assay is described as above. The conditions noted are these: 10 µM; treatment time 24 h; reporter: 7TFP. Summed up:
as §1

For assay [4], the system named is DLD1. The assay can be described thus: TCF/Wnt firefly luciferase reporter signal relative to plate median (fraction of plate median); higher = higher Wnt reporter signal. The following applies: 10 µM, treatment time 24 h. Summed up: as §1
The test system of assay [5] is HCT116. The description is as above. The following applies: 10 µM; treatment time 24 h; reporter: TCF4/Wnt. In outline:
as §1

The subject of assay [6] is SW480. The assay is described as above. The conditions noted are these: 10 µM; treatment time 24 h; reporter: 7TFP. In outline:
as §1

Assay [7] concerns DLD1. The assay can be described thus: cell viability (CellTiter-Glo) relative to plate median (fraction of plate median); higher = more viable cells. The following applies: 5 µM; treatment time 24 h; reporter: 7TFP. Summed up:
(§2)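 Values are well luminescence normalised to the plate median, from either a firefly luciferase or a CellTiterGlo readout on parallel plates. The cells, colorectal cancer lines stably transduced with lentiviral 7TFP or TCF4/Wnt firefly luciferase reporters, were treated with library compounds at a final 5 µM for 24 h. The mean of two independent replicates is listed.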

The test system of assay [8] is HCT116. The description is as above. The following applies: 5 µM; treatment time 24 h; reporter: TCF4/Wnt. Summed up: as §2
For assay [9], the system named is SW480. Described as above. The following applies: 5 µM; treatment time 24 h; reporter: 7TFP. In outline:
as §2

The subject of assay [10] is DLD1. The assay can be described thus: TCF/Wnt firefly luciferase reporter signal relative to plate median (fraction of plate median); higher = higher Wnt reporter signal. The following applies: 5 µM; treatment time 24 h; reporter: 7TFP. In outline:
as §2

Assay [11] has as its system SW480. The description is as above. The following applies: 5 µM; treatment time 24 h; reporter: 7TFP. In outline:
as §2

± gives the standard deviation of the averaged measurements.

Turning to `COC(=O)c1ccc2c(C(=Nc3ccc(N(C)C(=O)CN4CCN(C)CC4)cc3)c3ccccc3)c(O)[nH]c2c1` [BIBF1120 (Vargatef)], the cell viability in assay [1] (reporter: 7TFP) stood at 1.21 ± 0.18; in [1] (reporter: TCF4/Wnt) it was 1.04 ± 0.014; in [2], 1.06 ± 0.028; in [3], 1.125 ± 0.0071. Moreover, the “TCF/Wnt firefly luciferase reporter signal” value in assay [4] (reporter: 7TFP) is 1.35 ± 0.035; in [4] (reporter: TCF4/Wnt), 1.03 ± 0.18; in assay [5], 0.749 ± 0.54; in [6], 0.895 ± 0.53.
`Cc1cc(Nc2cc(CN3CCOCC3)c3nc(C)c(Cc4ccc(Cl)cc4F)n3n2)n[nH]1`: the cell viability in assay [1] (reporter: 7TFP) worked out at 0.907 ± 0.096; in assay [1] (reporter: TCF4/Wnt) it was 1.05 ± 0.064; in [2], 0.975 ± 0.12; in assay [3] it was 0.781 ± 0.14. The “TCF/Wnt firefly luciferase reporter signal” value came out at 1.27 ± 0.028 in assay [4] (reporter: 7TFP), 1.17 ± 0.43 in [4] (reporter: TCF4/Wnt), 0.826 ± 0.61 in assay [5] and 0.861 ± 0.05 in assay [6].
Regarding `O=C(NOC[C@H](O)CO)c1ccc(F)c(F)c1Nc1ccc(I)cc1F`, the cell viability in [1] (reporter: 7TFP) is 1.25 ± 0.064; in [1] (reporter: TCF4/Wnt), 1.05 ± 0.014; in assay [2], 0.907 ± 0.058; in [3], 1.11 ± 0.028; in assay [7], 1.1 ± 0.064; in assay [8], 0.895 ± 0.05. The cell viability in assay [9] worked out at 1.03 ± 0.05. Besides, the “TCF/Wnt firefly luciferase reporter signal” value in assay [10] stood at 1.34 ± 0.22; in assay [11] it was 1.47 ± 0.071; in assay [4] (reporter: 7TFP) it was 1.62 ± 0.17; in assay [4] (reporter: TCF4/Wnt), 1.28 ± 0.26; in assay [5], 1.06 ± 0.028; in assay [6], 1.75 ± 0.092.
Take `Nc1nc(N)c2nc(-c3cccc(O)c3)cnc2n1`: the cell viability amounted to 1.09 ± 0.014 in assay [1] (reporter: 7TFP), 1.08 ± 0.021 in assay [1] (reporter: TCF4/Wnt), 0.97 ± 0.018 in assay [2] and 1.04 ± 0.064 in assay [3]. Also, the “TCF/Wnt firefly luciferase reporter signal” value is 1.4 ± 0.26 in [4] (reporter: 7TFP), 1.15 ± 0.085 in assay [4] (reporter: TCF4/Wnt), 1.33 ± 0.31 in assay [5] and 1.34 ± 0.042 in assay [6].
As for `CO[C@H]1C[C@@H]2CC[C@@H](C)[C@@](O)(O2)C(=O)C(=O)N2CCCC[C@H]2C(=O)O[C@H]([C@H](C)C[C@@H]2CC[C@@H](OP(C)(C)=O)[C@H](OC)C2)CC(=O)[C@H](C)/C=C(\C)[C@@H](O)[C@@H](OC)C(=O)[C@H](C)C[C@H](C)/C=C/C=C/C=C/1C` [Deforolimus (Ridaforolimus)], the cell viability in assay [1] (reporter: 7TFP) worked out at 0.979 ± 0.086; in [1] (reporter: TCF4/Wnt), 1.08 ± 0.092; in [2], 0.979 ± 0.044; in assay [3] it was 1.27 ± 0.021. Besides, the “TCF/Wnt firefly luciferase reporter signal” value in assay [4] (reporter: 7TFP) worked out at 0.844 ± 0.022; in assay [4] (reporter: TCF4/Wnt), 1.02 ± 0.24; in [5], 0.799 ± 0.43; in assay [6], 1.11 ± 0.39.
Turning to `COc1ccc(-c2ccc3c(N4CCOCC4)nc(N4C[C@@H](C)O[C@@H](C)C4)nc3n2)cc1CO`, the cell viability in assay [1] (reporter: 7TFP) was 0.938 ± 0.074; in assay [1] (reporter: TCF4/Wnt) it was 0.878 ± 0.041; in assay [2] it was 0.842 ± 0.076; in assay [3], 1.18 ± 0.021. Also, the “TCF/Wnt firefly luciferase reporter signal” value in assay [4] (reporter: 7TFP) came to 0.392 ± 0.059; in [4] (reporter: TCF4/Wnt), 0.597 ± 0.019; in [5], 0.432 ± 0.24; in [6] it was 0.812 ± 0.29.
`CCn1cc(-c2ccnc3[nH]c(-c4cccc(CN(C)C)c4)cc23)c(-c2ccc(NC(=O)N(C)C)cc2)n1`: the cell viability in [1] (reporter: 7TFP) came out at 0.994 ± 0.11; in assay [1] (reporter: TCF4/Wnt), 0.9965 ± 0.0021; in assay [2], 0.913 ± 0.05; in [3], 1.07 ± 0.099. Besides, the “TCF/Wnt firefly luciferase reporter signal” value in assay [4] (reporter: 7TFP) is 1.01 ± 0.11; in [4] (reporter: TCF4/Wnt), 1.05 ± 0.081; in [5] it was 1.71 ± 0.028; in assay [6], 1.02 ± 0.16.
`CCOc1cc2ncc(C#N)c(Nc3ccc(F)c(Cl)c3)c2cc1NC(=O)/C=C/CN(C)C` [Pelitinib (EKB-569)]: the cell viability in assay [1] (reporter: 7TFP) came out at 1.02; in [1] (reporter: TCF4/Wnt), 0.875 ± 0.081; in assay [2], 0.878 ± 0.021; in [3], 1.28 ± 0.14. The “TCF/Wnt firefly luciferase reporter signal” value in assay [4] (reporter: 7TFP) worked out at 0.837 ± 0.16; in assay [4] (reporter: TCF4/Wnt), 1.01 ± 0.17; in assay [5], 0.668 ± 0.071; in assay [6], 1.08 ± 0.021.
Take `Cc1ccc(C(=O)Nc2ccc(CN3CCN(C)CC3)c(C(F)(F)F)c2)cc1C#Cc1cnc2cccnn12`: the cell viability was determined as 0.835 ± 0.055 in assay [1] (reporter: 7TFP), 0.8 ± 0.0099 in [1] (reporter: TCF4/Wnt), 0.631 ± 0.14 in assay [2] and 1.01 ± 0.16 in [3]. Besides, the “TCF/Wnt firefly luciferase reporter signal” value worked out at 0.285 ± 0.064 in assay [4] (reporter: 7TFP), 0.466 ± 0.0028 in assay [4] (reporter: TCF4/Wnt), 0.292 ± 0.12 in assay [5] and 0.668 ± 0.098 in [6].
As to `C=CC(=O)Nc1ccc2ncnc(Nc3ccc(OCc4cccc(F)c4)c(Cl)c3)c2c1`, the cell viability in assay [1] (reporter: 7TFP) amounted to 1.02 ± 0.03; in assay [1] (reporter: TCF4/Wnt), 1.06 ± 0.085; in assay [2], 0.998 ± 0.017; in assay [3] it was 1 ± 0.07. Besides, the “TCF/Wnt firefly luciferase reporter signal” value in assay [4] (reporter: 7TFP) was determined as 0.691 ± 0.0099; in assay [4] (reporter: TCF4/Wnt), 0.879 ± 0.2; in assay [5], 0.686 ± 0.33; in assay [6], 1.09 ± 0.11.

The values above are taken from the supplement of paper PMC6522484.
